High-throughput results from PubChem.
Most compounds without a hit are left out; they make up all but 2.3% or so of the library.
uPA generation = blocks generation of uPA at the cell surface. cell surface uPA generation assay, qHTS. Potency, µM (doses to about 38.3 µM), without a hit: top-dose activity change, negative = inhibition, most hits filed as inhibitors. 330,000 compounds, 0.31% hits; active = well fitted inhibition curve with a large enough effect; inconclusive = small, poorly fitted or top-dose-only effect; inactive = no such curve, though single readings can be large or run the other way; tested in mouse RAW 264.7 cells; note: % is set by controls: 0 for no effect and ±100 for the full control effect; nearly all actives have a fitted effect of over 55% in size
TDP-43 yeast inh = TDP-43 toxicity inhibition in yeast | TDP-43 expressing yeast growth rescue, BacTiter-Glo, 24 h | Potency, µM (top dose mostly 46.1 µM), without a hit: top-dose growth rescue (activation), usual class: activators | 410,000 compounds, 1.8% hits | AID 652104; note: % of control where 0% means no effect; nearly all actives have a fitted effect of over 50% in size
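Galactose-induced TDP-43 yeast, OD600=0.02, compound pinned; 24 hr, 30 deg C; BacTiter-Glo luminescence for growth. Inhibitors of TDP-43 toxicity read as activators.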
Chronic BCR inh = chronic active BCR signaling inhibition. AID 493014. Potency, µM (top dose mostly 46.1 µM), without a hit: at the top dose activity change, negative = inhibition, usual class: inhibitors. ABC-DLBCL IkBa-CBG/CBR reporter, luminescence ratio, 4 h. 340,000 compounds, 0.05% hits; active = well fitted inhibition curve with a large enough effect in the signal ratio, with a control signal flat, not every such curve was filed as active; inconclusive = small, poorly fitted or top-dose-only effect, or effect the other way, or a change in a side signal; the % refers to the signal ratio;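 note: plate controls were basal doxycycline-induced cells for no effect and cells given 10 µM MG132 for full effect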
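Doxycycline induced both beetle luciferases in TMD8 lymphoma cells; IKK-driven degradation limits the IkappaBalpha-fused green signal, while red luminescence normalises for cell number and nonspecific effects. Compounds tested up to 46 uM, 4 hrs.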
Abeta rescue = compounds reversing amyloid beta toxicity in yeast; yeast expressing A-beta42, growth rescue, OD600, 48 h; response scale: 0% DMSO, 100% iron-clioquinol control; 410,000 compounds, 0.063% hits; AID 1347071; Potency, µM (series often up to 46.1 µM), hits mostly activators; note: nearly all actives have a fitted effect of over 55% in size
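Growth rescue measured by 600 nm absorbance after 48 h yeast culture at 30 C with compound. Values normalized between DMSO and an equimolar ferric chloride plus clioquinol control.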
aSyn yeast inh = inhibitors of alpha-synuclein toxicity in yeast | Yeast expressing alpha-synuclein, growth rescue, BacTiter-Glo, 24 h | Potency, µM (doses to about 46.1 µM), for inactives: top-dose growth rescue (activation), hits mostly activators | 370,000 compounds, 0.14% hits | AID 652106; note: % of control where 0% means no effect; nearly all actives have a fitted effect of over 65% in size
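Rescue of yeast growth: cells expressing toxic alpha-synuclein, induced in galactose at OD600 0.02, incubated with compound 24 h at 30 C. ATP luminescence quantified growth; inhibitors of toxicity appear as activators.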
FUS suppressor = suppressors of FUS proteinopathy in yeast; 390,000 compounds, 0.24% hits; S. cerevisiae FUS-expressing, growth rescue, OD600, 24 h; Potency, µM (top dose mostly 76.6 µM), most hits filed as activators;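 note: plate controls were DMSO vehicle for no effect and reference control for full effect; nearly all actives have a fitted effect of over 55% in size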
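Toxicity suppression screen in FUS-yeast. Cells induced with 2% galactose, starting OD 0.005, treated 24hr at 30C with compounds at multiple final concentrations; growth by OD600.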
Starred values were filed as active, the others as inactive; i = inactive; ? = inconclusive; / = no result given; ! = a repeat was not active. Unless noted, calls come from the whole dose curve; as a rule, active = well fitted curve in the direction sought with a large enough effect; inconclusive = small, poorly fitted or top-dose-only effect, or another doubt; inactive = no such curve, though single readings can be large; an effect the other way counts as inactive or inconclusive. Potency is the fitted concentration of half-maximal effect.

SMILES	uPA generation	TDP-43 yeast inh	Chronic BCR inh	Abeta rescue	aSyn yeast inh	FUS suppressor
Clc1ccccc1Nc1nc(-c2ccncc2)nc2ccccc12	?	35.5µM*	-1.0%	i	0.9%	i
CC1Cc2ccccc2N1C(=O)/C=C/c1cccc(F)c1 (stereo unspecified)	-5.1%	20µM*	-0.3%	i	6.1%	i
CC1CCCN(S(=O)(=O)c2ccc(C(=O)Nc3nnc(-c4ccco4)o3)cc2)C1 (stereo unspecified)	-8.2%	27.0%	3.7%	i	3.5%	i
C[C@@H]1CC=C[C@@H]2[C@H]1C(=O)N(Cc1ccccc1)[C@H]2c1ccccc1Br	-8.5%	11.2µM*	-0.4%	i	-12.2%	i
CN(C)C(=O)CC12CC3CC(C1)CC(CC(=O)N(C)C)(C3)C2	-1.0%	16.9%	3.3%	i	0.8%	i
O=C(CSc1ccc(-c2ccccn2)nn1)NCc1ccc(F)cc1	1.0%	15.8µM*	0.3%	i	-16.2%	?
CCn1cc(C(=O)N2CCN(c3ccc(OC)cc3)CC2)c2cc(OC)c(OC)cc2c1=O	2.2%	22.1%	-10.4%	i	3.2%	i
c1ccc(-c2cc(-c3ccccc3)ncn2)cc1	-1.2%	?	/	i	1.0%	i
COc1ccccc1NCc1ccc([N+](=O)[O-])s1	5.0%	?	0.2%	i	5.8%	i
O=C(COc1ccccc1)NNC(=S)NC(=O)c1ccc(Cl)cc1Cl	-0.3%	3.55µM*	11.2%	?	?	i
C/C(CC(=O)Nc1cccc(Cl)c1Cl)=N\NC(=O)C(=O)NC1CCCCC1	/	17.1%	-11.5%	i	-0.9%	i
Cc1ccc(SCC(=O)Nc2ccc(O)c(-c3nc4cc(C)ccc4o3)c2)cc1	/	24.2%	/	i	/	i
Brc1ccccc1-c1nc2c3ccccc3ncn2n1	-16.6%	14.1µM*	-8.9%	i	-6.0%	i
C=CCN=c1scc(-c2ccc3c(c2)NC(=O)CO3)n1/N=C(\C)c1ccccn1	-5.0%	12.6µM*	-0.6%	i	-25.7%	i
CC(C)n1c(=S)[nH]c2ccccc21	0.5%	5.2%	?	i	8.0%	i
COc1cc(-c2nc3ccc(C)cn3c2NCc2ccccc2)ccc1SC1CCCCC1	8.91µM*	23.5%	9.8%	i	-39.7%	?
COc1cccc(C2CC(=O)Nc3cc4c(cc32)CCC4)c1 (stereo unspecified)	11.2µM*	20.3%	?	i	?	i
Cc1ccc(NC(=O)Cn2ncn3c(cc4ccccc43)c2=O)c(C)c1	3.5%	12.4%	11.4%	i	0.3%	31.6µM*!
COc1ccc(C(=O)Nc2scc(-c3ccc(Cl)cc3Cl)c2C(N)=O)cc1	0.1%	-1.8%	-12.9%	i	-6.7%	i
NC(=O)c1ccsc1NC(=O)COC(=O)COc1ccccc1[N+](=O)[O-]	11.4%	12.0%	-1.2%	i	1.6%	i
O=C(C1CCCO1)N1CCN(S(=O)(=O)c2cc(F)ccc2F)CC1 (stereo unspecified)	-1.5%	?	0.8%	i	-0.1%	i
O=C(c1ccco1)N1CCN(c2c([N+](=O)[O-])nn(-c3ccc(Cl)cc3)[n+]2[O-])CC1	2.2%	-4.5%	4.4%	i	2.2%	i
Nc1nc(Nc2ccccc2Br)nc(C(F)(F)F)n1	-16.1%	17.8µM*	-9.6%	i	-4.9%	i
CCc1ccc(OC(C)C(=O)N2CCC(c3nc4ccccc4o3)CC2)cc1 (stereo unspecified)	/	?	/	i	/	i
CCOC(=O)/C=C1\SCC(=O)N1CCOc1cccc(Br)c1	2.8%	15.8µM*	?	i	0.2%	i
SMILES	uPA generation	TDP-43 yeast inh	Chronic BCR inh	Abeta rescue	aSyn yeast inh	FUS suppressor
Cc1ccc(C)c(NC(=S)NC(NC(=O)Cc2cccc3ccccc23)C(Cl)(Cl)Cl)c1 (stereo unspecified)	-0.2%	-4.2%	?	i	-4.1%	/
NC(=O)C1CCN(C2=C(Cl)C(=O)c3ccccc3C2=O)CC1	-13.4%	12.6µM*	?	i	-3.9%	i
CCCCNC(=S)N1CCn2cccc2C1c1ccc(F)cc1 (stereo unspecified)	-1.0%	15.8µM*	10.3%	i	7.3%	?
CC(C)CNC(=O)c1cccc(NC(=O)c2ccc(Cl)c([N+](=O)[O-])c2)c1	-9.1%	13.7%	-0.5%	i	2.8%	/
CCCn1cc(S(=O)(=O)c2ccc(CC)cc2)c(=O)c2cc(F)c(N(CC)CC)cc21	/	22.2%	/	i	/	i
CCN(CC(=O)Nc1ccc2c(c1)OCCO2)S(=O)(=O)c1cccs1	1.9%	1.5%	?	i	1.8%	i
Cc1c(C(=O)N2CCN(c3ccccc3)CC2)oc2c(F)cccc12	-2.0%	14.1µM*	-0.7%	i	5.9%	i
CCn1c2ccccc2c2cc(/C=C(/C#N)C(N)=S)ccc21	-2.3%	31.6µM*	/	i	1.5%	/
O=C(c1ccco1)n1nc(NCc2ccccc2)nc1NCc1ccccc1	11.7%	10µM*	?	i	-2.7%	i
COc1ccc(OC)c(NS(=O)(=O)c2ccc(-c3cc(C)no3)s2)c1	/	15.8µM*	/	i	/	i
COc1nc(-c2ccccc2)ccc1-c1noc(-c2cccnc2)n1	/	-10.9%	-2.1%	i	4.7%	i
CCOc1ccc(C2C=C(c3ccccc3)Nc3nnnn32)cc1 (stereo unspecified)	0.8%	1.2%	7.5%	i	-3.8%	i
COc1cc(NC(=O)c2csc(-c3ccncc3)n2)cc(C(=O)Nc2cccc(C(F)(F)F)c2)c1	25.8%	20µM*	4.3%	i	0.6%	?
Cc1ccc(C)c(N2CCN(C(=O)c3cc4sccc4n3C)CC2)c1	/	14.3%	9.9%	i	0.2%	?
CNC(=S)N/N=C/c1cc(C)ccc1C	-12.6%	11.6%	?	?	5.1%	i
CCOC(=O)CN1C(c2ccc(O)cc2)Nc2ccc(Br)cc2C1c1ccccc1 (stereo unspecified)	-2.0%	20µM*	19.6%	i	13.9%	/
CC1(C)CC(=O)C(CC(=O)NC2CCCc3ccccc32)C(=O)C1 (stereo unspecified)	/	25.1µM*	2.9%	i	-0.3%	i
CCN(CC)c1ccc(/C=N/NC(=O)CNC(=O)/C=C/c2ccco2)cc1	-5.0%	-18.6%	-26.8%	i	-6.0%	?
